The source of these data is PubChem BioAssay (NCATS).

Each structure is given as a SMILES string. Inconclusive results are not listed. Where a call stands in place of a potency, no number is given. The source made the active and inactive calls. The call rests on the fitted dose curve; in most records, active means well fitted inhibition curve with a large enough effect; inconclusive means small, poorly fitted or top-dose-only effect; inactive means flat fitted curve, though single readings scatter.

Calcium and integrin-binding protein 1 (Homo sapiens), sequence (Q99828 whole entry, looked up): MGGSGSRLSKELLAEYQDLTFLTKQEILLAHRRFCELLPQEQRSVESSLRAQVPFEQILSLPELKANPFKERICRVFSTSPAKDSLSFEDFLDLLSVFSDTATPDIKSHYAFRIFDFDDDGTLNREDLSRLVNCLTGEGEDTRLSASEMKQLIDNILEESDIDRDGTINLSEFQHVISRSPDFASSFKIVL

The target of this experiment is Calcium and integrin-binding protein 1 (Homo sapiens) (UniProt Q99828). The experiment in a line: Primary qHTS for Identification of Calcium Integrin Binding Protein 1 (CIB1) Competitor (AID 1508620).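 Further: GST tagged CIB1 binding a fluorescein labelled alphaIIb integrin peptide tracer; top concentration of the series differs between compounds.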 To be noted: CIB1-GST / FITC-alphaIIb peptide fluorescence polarization; series mostly up to 114 µM. The procedure, abridged:
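CIB1-GST (1 uM final) and compound incubated 15 min at room temperature before adding FITC-alphaIIb peptide tracer (100 nM final). Competition for binding read by fluorescence polarization (ex 480, em 540) after another 15 min at room temperature.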
Consider `Cc1cc(N[S+](=O)([O-])c2cc3c(cc2Cl)CCC(=O)N3)ccc1Cl`, for which the Potency result is “inactive”.

Turning to `Cc1cccc(-c2csc3ncnc(Sc4nnnn4C)c23)c1`, the Potency entry is “inactive”.

As for `O=S(=O)(c1ccc2c(c1)OCCO2)N1CCN(S(=O)(=O)c2cc(F)ccc2F)CC1`, the Potency entry was “inactive”.

On to `CN(C)c1cccc(-c2cc(N3CCC(C(N)=O)CC3)ncn2)c1`, for which the Potency result was “inactive”.

On to `Cc1cc(NC(=O)Nc2nnc(-c3ccncc3)s2)ccc1Br`, for which the Potency result was “inactive”.

Take `CC(=O)Nc1sc2cnccc2c1-c1nc2ccccc2s1`: the Potency result is “inactive”.

For `Cc1ccsc1CNc1ncnc2ccc(-c3ccc4c(c3)OCO4)cc12`, the Potency result is “inactive”.

Consider `Cc1ccnc(NC(=S)N2CCN(c3ccc(Br)cc3)CC2)c1`, for which the Potency entry was “inactive”.

Take `Cc1ccc(S(=O)(=O)NC(N)=NCCC[C@@H](NC(=O)CNC(=O)c2ccccc2)C(=O)Nc2cc(C(F)(F)F)ccc2Cl)cc1`: the Potency entry was “inactive”.

In the case of `O=C(OCC#CCNc1nnc(-c2cccc3ccccc23)o1)c1cccs1`, the Potency entry is “inactive”.

Consider `Brc1cnc2nc(SCc3cccnc3)[nH]c2c1`, for which the Potency result was “inactive”.

Turning to `Cc1cc(C)nc(NC(=S)N2CCN(c3ccc(S(C)(=O)=O)cc3F)CC2)c1`, the Potency entry was “inactive”.

On to `COc1ccc(C2Nc3ccccc3C(=O)N2Cc2ccc3c(c2)OCO3)cc1COc1c(C)cc(NC(C)=O)cc1C` (stereo not given), for which the Potency entry is “inactive”.

Turning to `CCCCc1ccc(-c2ccc(=O)n(CC(=O)NCCc3ccccc3)n2)cc1`, the Potency result was “inactive”.

As to `CCNC(=O)c1ccc(-c2ccc3ncnc(NCc4ccc(C)o4)c3c2)o1`, the Potency entry is “inactive”.

For `Cc1ccccc1C(=O)N1CCc2cc(-c3nc(NC(=O)Cc4ccc5ccccc5c4)sc3C)ccc21`, the Potency entry was “inactive”.

Take `O=C(/C=C/c1ccccc1)Nc1cccc(S(=O)(=O)Nc2ccccc2F)c1`: the Potency entry is “inactive”.

As to `O=c1c(Nc2ccc(Br)c(Br)c2)c(Nc2nnc(-c3ccncc3)s2)c1=O`, the Potency result is “inactive”.

Consider `Cc1cn([C@H]2C[C@H](N[S+](=O)([O-])c3ccc4c(c3)OCCO4)[C@@H](CO)O2)c(=O)[nH]c1=O`, for which the Potency entry was “inactive”.

With `CC(=O)Nc1sc2c(c1-c1ccc(-c3nn[nH]n3)cc1)CCNC2`, the Potency result is “inactive”.

`CC(=O)Nc1sc2c(c1-c1ccc(C)cc1)CCNC2`: the Potency entry was “inactive”.

For `Cn1ccc2cc(-c3ccc4ncnc(NCc5ccc6c(c5)OCO6)c4c3)ccc21`, the Potency result was “inactive”.

For the compound `O=C(NCCc1nc2ccccc2n1CCOc1cccc(Br)c1)C1CCCCC1`, the Potency result was “inactive”.

For `O=C(c1ccccc1O)N(Cc1cccs1)Cc1cccs1`, the Potency entry is “inactive”.

Consider `O=C(OCC#CCSc1nnc(-c2cccc3ccccc23)o1)c1ccsc1`, for which the Potency result was “inactive”.

With `O=C(Nc1cccc([S+](=O)([O-])Nc2ccccc2F)c1)c1ccccc1`, the Potency result is “inactive”.

For `O=C1CCCC2=C1C(c1ccccc1)N=C(Nc1nc3ccccc3o1)N2` (stereo not given), the Potency entry is “inactive”.

As to `Cc1ccc(-c2ccc(=O)n(CC(=O)NCc3ncc[nH]3)n2)cc1`, the Potency result was “inactive”.

`N=c1c2c(ccn1CCCCc1ccccc1)Oc1ccc3ccccc3c1C2c1ccccc1` (stereo not given): the Potency entry was “inactive”.

Regarding `CCNc1ncnc2ccc(-c3ccc4c(c3)OCO4)cc12`, the Potency entry is “inactive”.

Take `O=[S+]([O-])(Nc1ccccc1F)c1cccc(NC/C=C/c2ccccc2)c1`: the Potency result was “inactive”.

Take `COc1cccc(-c2csc3ncnc(Sc4nnnn4C)c23)c1`: the Potency result is “inactive”.

On to `O=C(CCC#CCSc1nnc(-c2cccc3ccccc23)o1)c1ccccc1`, for which the Potency result was “inactive”.

Regarding `CC(C)(C)OC(=O)CC(=O)NNC(=O)c1cc2ccccc2[nH]1`, the Potency result was “inactive”.

With `COC(=O)c1cncc(NC(=O)c2cccs2)c1`, the Potency result was “inactive”.

For the compound `O=S(=O)(NC1CCC(CNS(=O)(=O)c2c(F)cccc2F)CC1)c1ccc2c(c1)OCCO2` (stereo not given), the Potency entry was “inactive”.

For `O=C1CCCC2=C1C(c1[nH]ncc1Br)N=C(Nc1nc3ccccc3o1)N2` (stereo not given), the Potency entry is “inactive”.

Turning to `Cc1ccc(OCCn2c(CCNC(=O)c3ccccc3Br)nc3ccccc32)cc1`, the Potency result is “inactive”.

Consider `CCOc1ccc(CCNC(=O)c2cc3sccc3n2Cc2ccncc2)cc1OCC`, for which the Potency result is “inactive”.

As for `COc1ccc(NC(=O)c2[nH]c(C)c(C(C)=O)c2C)cc1S(=O)(=O)Nc1cccc(C#N)c1`, the Potency entry is “inactive”.
